From PubChem BioAssay (EPA / NIEHS) come the findings set out here.

As a reminder, the AC50 is the concentration at which the activity in the assay is half-maximal.

Inconclusive results are not listed. The source made the active and inactive calls. The calls were made as follows, unless noted: active = hit-call score of the fitted dose curve at least 0.9, where 1 is the maximum; inconclusive = response in the unintended direction; inactive = score below 0.9.

A short description of experiment [1]: Tanguay_ZF_120hpf_MORT_legacy: (Legacy) Oregon State University Tanguay Lab 120 Hour Post-fertilization zebrafish Assay for Mortality (AID 2283633).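 As to AC50: fitted as increase in binary mortality versus DMSO negative control.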 An outline of the steps: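 Static waterborne exposure from 6 to 120 hpf at 28C of single dechorionated wild-type (5D) embryos per well, 0.64% DMSO final. Death recorded present/absent by brightfield at 24 and 120 hpf.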

Experiment [2] in a line: Tanguay_ZF_120hpf_YSE_legacy: (Legacy) Oregon State University Tanguay Lab 120 Hour Post-fertilization zebrafish Assay for Yolk Sac Edema (AID 2283634). A digest of the protocol: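 Presence or absence of yolk sac edema was recorded at 120 hpf in surviving larvae. These were wild-type Tropical 5D embryos, chorion removed at 4 hpf, held in static exposure at 28C from 6 hpf with 0.64% DMSO vehicle.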

Experiment [3] can be described thus: Tanguay_ZF_120hpf_AXIS_legacy: (Legacy) Oregon State University Tanguay Lab 120 Hour Post-fertilization zebrafish Assay for Body Axis Malformation (AID 2283635). An outline of the steps: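 Binary scoring of axis defects at 120 hpf under brightfield, fitted positive versus DMSO. Tropical 5D embryos, chorion removed by pronase at 4 hpf, were singly exposed in sealed, dark plates at 28C from 6 hpf; DMSO 0.64% final.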

Experiment [4] in a line: Tanguay_ZF_120hpf_EYE_legacy: (Legacy) Oregon State University Tanguay Lab 120 Hour Post-fertilization zebrafish Assay for Eye Malformation (AID 2283636).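 Also: binary presence or absence of eye malformation scored by brightfield in 120 hpf larvae.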 A digest of the protocol: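 5D wild-type embryos, pronase-dechorionated at 4 hpf; static exposure 6–120 hpf, 28C, dark; DMSO 0.64% final; 5uM trimethyltin chloride positive control. Binary eye-defect scoring at 120 hpf; dead embryos not scored.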

Experiment [5] in a line: Tanguay_ZF_120hpf_SNOU_legacy: (Legacy) Oregon State University Tanguay Lab 120 Hour Post-fertilization zebrafish Assay for Snout Malformation (AID 2283637). A digest of the protocol: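 Binary brightfield scoring of snout malformation at 120 hpf. Dechorionated 5D wild-type embryos, one per well, static exposure from 6 hpf at 28C, sealed and dark; final DMSO 0.64% (vol/vol), DMSO as baseline; 5uM trimethyltin chloride positive control.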

The nature of experiment [6]: Tanguay_ZF_120hpf_OTIC_legacy: (Legacy) Oregon State University Tanguay Lab 120 Hour Post-fertilization zebrafish Assay for Otic Vesicle Malformation (AID 2283639). A digest of the protocol:
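Binary scoring of otic vesicle defects at 120 hpf in zebrafish (Tropical 5D) held under static exposure at 28C, sealed and shaded, with final DMSO 0.64%. Embryos dying by 24 or 120 hpf excluded; fitted positively against DMSO.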

The nature of experiment [7]: Tanguay_ZF_120hpf_PE_legacy: (Legacy) Oregon State University Tanguay Lab 120 Hour Post-fertilization zebrafish Assay for Pericardial Edema (AID 2283640). An outline of the steps: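 Scoring was binary, by brightfield microscopy at 120 hpf, and skipped where mortality occurred. Wild-type embryos were kept under sealed, foil-covered static exposure at 28C in 0.64% (vol/vol) DMSO.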

Experiment [8] can be described thus: Tanguay_ZF_120hpf_SOMI_legacy: (Legacy) Oregon State University Tanguay Lab 120 Hour Post-fertilization zebrafish Assay for Somite Malformation (AID 2283647). A digest of the protocol:
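Binary somite-defect scoring at 120 hpf, omitted for embryos that died, in wild-type (Tropical 5D) zebrafish with chorion removed by pronase at 4 hpf; static exposure began 6 hpf, single embryos per well, 28C, 0.64% DMSO; fitted positive versus DMSO.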

The nature of experiment [9]: Tanguay_ZF_120hpf_PFIN_legacy: (Legacy) Oregon State University Tanguay Lab 120 Hour Post-fertilization zebrafish Assay for Pectoral Fin Malformation (AID 2283648).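 Also: each larva judged yes or no for fin defect by brightfield with dead larvae skipped.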 A digest of the protocol: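 Binary pectoral fin malformation call at 120 hpf by brightfield microscopy; 5D wild-type zebrafish, chorion removed at 4 hpf, one embryo per well from 6 hpf, static exposure at 28C; DMSO (0.64% final) as baseline.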

Experiment [10] is described as follows: Tanguay_ZF_120hpf_CFIN_legacy: (Legacy) Oregon State University Tanguay Lab 120 Hour Post-fertilization zebrafish Assay for Caudal Fin Malformation (AID 2283649). A digest of the protocol: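 Binary brightfield scoring of caudal fin defects at 120 hpf after static, light-shielded exposure at 28C from 6 hpf. Tropical 5D embryos, chorion removed with pronase at 4 hpf, final DMSO 0.64%.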

Experiment [11] can be described thus: Tanguay_ZF_120hpf_PIG_legacy: (Legacy) Oregon State University Tanguay Lab 120 Hour Post-fertilization zebrafish Assay for Pigmentation Malformation (AID 2283650). A digest of the protocol: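 Brightfield scoring of pigmentation malformation at 120 hpf, recorded as binary present/absent per larva. Exposure: dechorionated 5D wild-type embryos, one per well, static from 6 hpf at 28C, final DMSO 0.64% (vol/vol). Dead embryos not scored.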

Experiment [12] in a line: Tanguay_ZF_120hpf_CIRC_legacy: (Legacy) Oregon State University Tanguay Lab 120 Hour Post-fertilization zebrafish Assay for Circulatory Malformation (AID 2283651). A digest of the protocol:
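Binary circulatory malformation call at 120 hpf by brightfield imaging of zebrafish larvae; chorion removed at 4 hpf, static exposure from 6 hpf in sealed dark plates at 28C, final DMSO 0.64%; non-mortality endpoints skipped if embryo died.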

Experiment [13] in a line: Tanguay_ZF_120hpf_BRAI_legacy: (Legacy) Oregon State University Tanguay Lab 120 Hour Post-fertilization zebrafish Assay for Brain Malformation (AID 2283641). A digest of the protocol: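 Binary brightfield scoring of brain malformation at 120 hpf in Tropical 5D larvae held under static exposure at 28C (0.64% v/v DMSO), non-mortality endpoints skipped if dead. Positive control: 5uM trimethyltin chloride; fit versus DMSO.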

A short description of experiment [14]: Tanguay_ZF_120hpf_JAW_legacy: (Legacy) Oregon State University Tanguay Lab 120 Hour Post-fertilization zebrafish Assay for Jaw Malformation (AID 2283638). An outline of the steps:
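Binary jaw-malformation call at 120 hpf by brightfield microscopy. Embryos (Tropical 5D strain, chorion removed at 4 hpf) were dosed statically at 6 hpf, one per well, at 28C with 0.64% DMSO. Embryos that died were not scored.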

Read-out in experiment [15]: solute carrier (SLC22A6), SLC22A6 (gene 9356)
Description: LTEA_HepaRG_SLC22A6: Life Technologies and Expression Analysis (LTEA) Assay for solute carrier (SLC22A6) using HepaRG (AID 2283653; active = hit-call score of the fitted dose curve at least 0.9, where 1 is the maximum; inactive = score below 0.9). The settings on record: mRNA level, 48 h; actives raise or lower the signal. An outline of the steps:
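SLC22A6 transcript was measured by TaqMan qRT-PCR, normalized to three housekeeping genes, after 48 h duplicate exposure of HepaRG cells (100 uM top, half-log steps, 0.5% DMSO); bidirectional fit against vehicle.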

Regarding `O=C1CCCCC1`, the compound was called inactive in [1], in experiment [2], in [3], in [4], in [5] and in [6]. Further, the call in [7], in experiment [8], in experiment [9], in experiment [10], in experiment [11] and in experiment [12] was inactive.
For the compound `CCN(CC)CCOc1ccc(C(=C(Cl)c2ccccc2)c2ccccc2)cc1`, the AC50 in experiment [1] is 26.9 µM (active). Also, the outcome in experiment [2], in [3], in experiment [4], in experiment [6], in experiment [7] and in experiment [13] was inactive. Moreover, the call in experiment [10] and in [12] was inactive.
In the case of `Cc1ccc(-c2cc(C(F)(F)F)nn2-c2ccc(S(N)(=O)=O)cc2)cc1`, the outcome in experiment [1], in experiment [2], in [3], in experiment [4], in [5] and in experiment [7] was inactive. The compound was classed as inactive in experiment [9], in [10], in experiment [11] and in experiment [12].
On to `O=C(O)CC(O)(CC(=O)O)C(=O)O`, for which the result in [1], in [2], in experiment [3], in experiment [4], in [14] and in experiment [6] was inactive. For the same compound, the outcome in [7], in [8], in experiment [9], in [10], in [11] and in experiment [12] was inactive.
Consider `N[C@@H](Cc1c[nH]c2ccccc12)C(=O)O`, for which the call in experiment [1], in experiment [2], in experiment [4], in [6], in experiment [8] and in experiment [9] was inactive. In addition, the result in experiment [10], in experiment [11] and in experiment [12] was inactive.
On to `CC(=O)O`, for which the compound was called inactive in experiment [1], in experiment [2], in experiment [3], in experiment [4], in experiment [6] and in experiment [7]. The compound was classed as inactive in experiment [13], in [8], in experiment [11] and in [12].
`NC=O`: the outcome in experiment [1], in [2], in experiment [3], in experiment [4], in [5] and in [6] was inactive. Moreover, the compound was classed as inactive in experiment [7], in experiment [8], in experiment [9], in experiment [10] and in experiment [11].
On to `O=C(Oc1ccccc1)c1cccc(C(=O)Oc2ccccc2)c1`, for which the compound was classed as inactive in experiment [1], in experiment [2], in experiment [3], in experiment [4], in experiment [5] and in [6]. The call in [7], in experiment [8], in experiment [9], in experiment [10], in experiment [11] and in experiment [12] was inactive.
`Cc1occc(=O)c1O`: the call in experiment [1], in experiment [2], in [3], in experiment [4], in experiment [5] and in experiment [6] was inactive. Moreover, the compound was classed as inactive in [7], in experiment [8], in [9], in [10], in [11] and in [12]. For the same compound, the compound was classed as inactive in experiment [15].
For the compound `CC(=O)CC(c1ccccc1)c1c(O)c2ccccc2oc1=O` (centres undefined), the compound was classed as inactive in experiment [1], in [2], in [3], in experiment [8], in experiment [9] and in [10]. The outcome in experiment [11] and in [12] was inactive.
Regarding `Cc1cn([C@H]2C=C[C@@H](CO)O2)c(=O)[nH]c1=O`, the compound was called inactive in experiment [1], in [2], in experiment [3], in experiment [4], in [5] and in experiment [6]. For the same compound, the outcome in experiment [7], in experiment [8], in [9] and in experiment [12] was inactive.
For `CC(=O)OCC(COC(C)=O)OC(C)=O`, the result in [1], in experiment [2], in experiment [4], in experiment [5], in [6] and in experiment [7] was inactive. Further, the compound was classed as inactive in experiment [13], in experiment [8], in experiment [9], in experiment [10], in experiment [11] and in [12].
Regarding `Nc1nc(=S)c2[nH]cnc2[nH]1`, the compound was called inactive in [1], in experiment [2], in experiment [3], in [4], in experiment [5] and in experiment [7]. The compound was called inactive in experiment [9], in [10] and in [11].
In the case of `C#CC(O)C(CC)CCCC` (centres undefined), the compound was classed as inactive in [1], in experiment [2], in experiment [3], in experiment [4], in [5] and in experiment [6]. Besides, the result in [7], in experiment [9], in experiment [10], in experiment [11] and in [12] was inactive.
With `CC(C)NCC(O)c1ccc(O)c(O)c1` (centres undefined), the call in experiment [1], in experiment [2], in experiment [3], in experiment [4], in experiment [5] and in experiment [6] was inactive. The outcome in experiment [7], in experiment [10], in experiment [11] and in experiment [12] was inactive.
With `C/C=C/C=C/C(=O)O`, the call in experiment [1], in [3], in [4], in experiment [5], in experiment [7] and in experiment [13] was inactive. In addition, the compound was called inactive in experiment [8], in [9], in experiment [10], in experiment [11] and in [12].
As to `O=C(N[C@@H](c1ccccc1)[C@@H]1CCCCN1)c1cccc(C(F)(F)F)c1Cl`, in [1], the AC50 was 26.6 µM (active). Besides, the result in experiment [2], in [3], in experiment [4], in [5], in experiment [6] and in experiment [7] was inactive. In addition, the call in [8], in experiment [9], in experiment [10], in experiment [11] and in [12] was inactive.
On to `Cn1cnc2c1c(=O)[nH]c(=O)n2C`, for which the outcome in experiment [1], in experiment [2], in experiment [3], in experiment [4], in experiment [5] and in experiment [6] was inactive. For the same compound, the compound was classed as inactive in [13], in experiment [8], in experiment [9], in experiment [11] and in experiment [12].
For `O=C(NS(=O)(=O)/C=C/c1cccs1)c1ccc(F)cc1Br`, the call in [1], in [2], in [3], in experiment [4], in experiment [5] and in experiment [6] was inactive. Also, the outcome in experiment [7], in experiment [13], in [8], in [9], in experiment [10] and in [11] was inactive.
